Compound activity (PubChem)
TSG101-PTAP inh = blocks PTAP/TSG101 interaction to inhibit HIV-1 budding | Q99816 | Fluorescence polarization, FITC-PTAP peptide / Tsg101 binding | Potency, µM (doses to about 115 µM), without a hit: top-dose activity change, negative = inhibition, most hits filed as inhibitors | 340,000 tested, under 10 active | AID 493005; active means well fitted inhibition curve with a large enough effect in the main read-out, with a control signal flat, not every such curve was filed as active; inconclusive means small, poorly fitted or top-dose-only effect, or effect the other way, or a change in a side signal; inactive means no such curve, though single readings can be large or run the other way; further: % of control where 0% means no effect
Target sequence (Q99816 whole entry, looked up): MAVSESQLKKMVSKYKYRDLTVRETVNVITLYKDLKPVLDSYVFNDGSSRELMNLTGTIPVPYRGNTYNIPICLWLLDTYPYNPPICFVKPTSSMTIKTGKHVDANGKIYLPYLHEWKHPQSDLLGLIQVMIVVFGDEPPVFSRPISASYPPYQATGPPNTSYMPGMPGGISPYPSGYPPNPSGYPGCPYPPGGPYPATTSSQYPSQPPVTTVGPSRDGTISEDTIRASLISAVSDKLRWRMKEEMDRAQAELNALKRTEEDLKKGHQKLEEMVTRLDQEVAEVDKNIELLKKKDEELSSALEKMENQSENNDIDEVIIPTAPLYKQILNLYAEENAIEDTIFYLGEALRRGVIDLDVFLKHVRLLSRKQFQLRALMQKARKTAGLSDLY
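Fluorescence anisotropy tracks displacement of a FITC-tagged PTAP peptide (50 nM) from the Tsg101 binding domain (10 uM), following a 20 min room-temperature incubation at pH 7.5.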
VDR inh = vitamin D3 receptor (human) inhibition. P11473. VDR-SRC2-3 peptide fluorescence polarization, 2 h. Potency, µM, for the others: max response, negative = inhibition, usual class: inhibitors. 400,000 compounds, 0.93% hits; further: on the % scale 0 is the no-effect control and ±100 the full control effect
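After 23 nl compound addition and a short centrifugation, plates sat for 2 hours at ambient temperature; polarization of fluorescence then indicated loss of VDR binding to peptide SRC2-3.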
USP1 inh = blocks the human USP1/UAF1 deubiquitinase complex; O94782; 390,000 compounds, 0.23% hits; Potency, µM (doses to about 57.1 µM), without a hit: at the top dose activity change, negative = inhibition, usual class: inhibitors; AID 743255; recombinant USP1/UAF1, Ub-Rhodamine cleavage fluorescence; further: on the % scale 0 is the no-effect control and ±100 the full control effect; nearly all actives have a fitted effect of over 60% in size
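USP1/UAF1 complex at 1 nM was preincubated with compound for 15 min at room temperature, then Ub-Rho substrate (150nM final) was added. Fluorescence (480/540 nm) was read kinetically, 6 reads every 60 seconds.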
PLK1 PBD block = inhibitors of human PLK1 polo-box domain binding; P53350; Plk1 PBD binding of FITC phosphopeptide, fluorescence polarization; 360,000 compounds, 2.8% hits; Potency, µM, inactives show max response, negative = inhibition, usual class: inhibitors; further: series mostly up to about 57 µM; on the % scale 0 is the no-effect control and ±100 the full control effect; nearly all actives have a fitted effect of over 65% in size
KAT2A inh = blocks human GCN5L2 histone acetyltransferase; AID 504327; Potency, µM (top dose mostly 58.9 µM), for inactives: at the highest dose activity change, negative = inhibition, hits mostly inhibitors; GCN5L2 HAT assay, ThioGlo1 CoA-SH fluorescence; 390,000 compounds, 0.21% hits; further: on the % scale 0 is the no-effect control and ±100 the full control effect
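Compounds, pin-transferred from DMSO stocks, meet 20nM GCN5L2 for 15 min before the reaction begins with H3(1-25) peptide (75uM) and acetyl-CoA (70uM). Thiol-reactive ThioGlo1 reports CoA release over 20 min at room temperature.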
The depositor's hits bear a star; u = inconclusive; x = not tested or not shown. Only some compounds are listed: those with a hit (about 3% of all), similar ones and a draw of the others. Unless noted, the call rests on the fitted dose curve; in most records, active means well fitted curve in the direction sought with a large enough effect; inconclusive means small, poorly fitted or top-dose-only effect, or another doubt; inactive means no such curve, though single readings can be large; an effect the other way counts as inactive or inconclusive. Potency means the concentration at half of the fitted maximal effect.

SMILES	TSG101-PTAP inh	VDR inh	USP1 inh	PLK1 PBD block	KAT2A inh
CCOc1ccccc1NC(=O)c1c(NC(=O)CCC(=O)O)sc2c1CCCCC2	-7%	u	-14%	u	-3%
CC[C@H](C)/C=C/C1=CC2=C(Cl)C(=O)[C@@]3(C)OC(=O)C(C(=O)[C@H](C)[C@@H](C)O)=C3C2=CO1	-9%	u	u	6µM*	x
Cc1nc(C)c(C(=O)N(c2ccccc2F)C(C(=O)NCC2CCCO2)c2ccccc2)s1 (stereo unspecified)	-2%	u	-15%	27µM*	0%
CCCN1CNc2c(c(=O)[nH]c(=S)n2CCc2cc(Cl)ccc2Cl)C1	x	-8%	x	x	x
COc1cccc(CNC(=O)Cn2ccc3cc(S(=O)(=O)N4CCC(C)CC4)ccc32)c1	-10%	u	-21%	9.5µM*	-7%
COC(=O)C1SCC2C(=O)N(Cc3ccc(Cl)cc3)CC(=O)N21 (stereo unspecified)	-4%	-15%	-14%	-6%	3%
FC(F)(F)c1cccc(Cc2noc(CN3CCCC(OCc4ccccn4)C3)n2)c1 (stereo unspecified)	-3%	-2%	-14%	6%	u
COc1ccccc1C(=O)Nc1ccc(C(=O)OCc2cc(=O)n3ccsc3n2)cc1	x	18%	-22%	x	2%
COc1ccc(/C=C2/SC(=S)N(CCC(=O)O)C2=O)cc1	x	-9%	-8%	-7%	2%
CCOC(=O)C1=C(C(C)=O)C(c2cccnc2)C(C#N)=C(N)O1 (stereo unspecified)	-3%	-11%	-13%	-7%	11%
O=C(Nc1ccccc1)c1ccc(Br)c(S(=O)(=O)N2CCCCC2)c1	x	16%	-14%	x	1%
CC1CC(=O)C(C(C2=C(O)CC(C)CC2=O)c2ccccc2)=C(O)C1 (stereo unspecified)	-2%	u	3%	12µM*	x
COc1ccc2c(c1)O[C@@H](c1ccc3c(c1)OCO3)[C@H](OC(=O)N[C@H]1CCCc3ccccc31)C2=O	x	26%	x	x	x
CCOC(=O)C(=Cc1ccc(N(C)C)cc1)C(=O)c1ccccc1	x	x	x	4%	x
CCC(C)NC(=O)C1(NC(=O)Nc2ccccc2)CCCCC1 (stereo unspecified)	-1%	u	-10%	11µM*	2%
Cc1ncc(CO)c(CO)c1OCC(O)CN1CCN(c2ccc(F)cc2)CC1 (stereo unspecified)	x	x	x	-4%	x
CC1=NN(c2ccccc2)C(=O)/C1=C\c1cn(C)c2ccccc12	-2%	-15%	-12%	-10%	-10%
O=C(OCn1ncc(Br)c(Br)c1=O)c1ccccc1Cl	1%	22µM*	-26%	19µM*	-3%
CCOc1ccc(Sc2cc(C(=O)NCc3ccc(F)cc3)c3ccccc3n2)cc1	x	-6%	-8%	x	2%
O=C(CCS(=O)(=O)c1ccccc1)Nc1nc(-c2ccccn2)cs1	-10%	-10%	5%	-17%	x
CCN(CC)C(=O)C[n+]1ccc(C(N)=O)cc1	-5%	-9%	-11%	27µM*	2%
Cc1ccc(S(=O)(=O)N2[C@@H](c3cccc(Cl)c3)C(C(=O)O)=CC[C@H]2c2ccc(Cl)cc2)cc1	0%	-19%	-1%	27µM*	-26%
O=C(CSc1cccc[n+]1[O-])Nc1ccccc1C(F)(F)F	-7%	21%	0%	-11%	-1%
N/C(=N\OC(=O)/C=C/c1ccccc1)c1ccccn1	1%	2%	-15%	0%	2%
COc1ccccc1OCc1nc2ccccc2[nH]1	-5%	10%	-20%	1%	-19%
SMILES	TSG101-PTAP inh	VDR inh	USP1 inh	PLK1 PBD block	KAT2A inh
O=c1c2c(-c3cccs3)csc2[nH]c(=S)n1-c1ccccc1	-3%	13%	-19%	21µM*	19%
CNC(=O)Nc1cc(C)nn1C	-1%	u	-16%	19µM*	-1%
Cn1cnc([N+](=O)[O-])c1S(=O)(=O)Oc1cccc2ccccc12	-11%	u	u	8.4µM*	x
COc1ccccc1NC(=O)COc1ccc(C(F)(F)F)cc1[N+](=O)[O-]	-3%	-11%	-2%	27µM*	x
COCC(=O)N1CCC[C@@]2(CCN(Cc3cc(C(F)(F)F)cc(C(F)(F)F)c3)C2)C1	x	u	x	x	-9%
O=c1c2cc(C(F)(F)F)ccc2sn1-c1ccccc1	x	x	u	2.7µM*	x
NC(=O)c1ccc(NC(=O)CSC(=O)c2ccccc2)cc1	1%	u	-22%	27µM*	-10%
c1ccc(CCn2nnnc2CN2CCCc3ccccc32)cc1	-15%	-15%	-13%	13µM*	-1%
Cc1ccc(CN(C(=O)COc2ccc(F)cc2)C2CCS(=O)(=O)C2)o1 (stereo unspecified)	x	9%	1%	x	-5%
O=C(Nc1ccccc1OC(F)F)c1cccc(S(=O)(=O)N2CCCC2)c1	-5%	u	-20%	17µM*	-6%
COc1ccc(-c2ccc3c(N)c(C(=O)NCc4ccc(Cl)cc4)sc3n2)cc1	x	-8%	-22%	x	20µM*
O=C(CCl)N1CCCC1c1ccc2c(c1)OCCO2 (stereo unspecified)	4%	u	-20%	27µM*	1%
COc1ccc(NC(=O)C(NC(=O)/C=C\c2ccc3c(c2)OCO3)c2ccccc2)cc1 (stereo unspecified)	x	-17%	-16%	x	4%
CCS(=O)(=O)Nc1ccc(C(=O)CC2(O)C(=O)Nc3ccc(Br)cc32)cc1 (stereo unspecified)	-6%	-14%	-1%	21µM*	-1%
CCC(=O)Nc1ccc2nc(SCCOc3ccccc3)sc2c1	x	2%	3%	x	-7%
Cc1cccc(-n2c(O)c(C=Nc3cccc(O)c3)c3ccccc3c2=O)n1	-4%	u	-17%	15µM*	-12%
CC(C)(C)OC(=O)N(CCc1ccccc1)Cc1cccc(OCc2cccc(NC(=O)c3ccccc3)c2)c1	-7%	u	-12%	24µM*	x
CCCCC1CCC(C(=O)N2CC(=O)Nc3ccc(F)cc3C2c2ccc(F)cc2)CC1 (stereo unspecified)	x	12%	-14%	x	-15%
Cn1nnc2c(NCc3ccccc3)ncnc21	x	0%	7%	x	4%
CSC1=NCCN1C(=O)C(C)Oc1ccccc1 (stereo unspecified)	0%	-20%	u	30µM*	-2%
CCS(=O)(=O)N1CCc2cc(C(=O)Nc3cc(OC)c(Cl)cc3OC)ccc21	x	4%	-22%	x	-3%
O=C(Nc1cccc(Cl)c1)N1CCCC1	-4%	18µM*	-15%	6µM*	1%
S=C(NNC(=S)Nc1ccccc1)Nc1ccccc1	-3%	71µM*	-23%	u	-3%
COc1ccc(C(CC(=O)Nc2ccc(F)c(Cl)c2)N2Cc3ccccc3C2=O)cc1OC (stereo unspecified)	x	4%	-10%	x	-1%
COc1ccc(-c2nc3c(c(SCC(=O)N4CCCCC4)n2)Cc2c(CO)cnc(C)c2O3)cc1	x	24%	-13%	x	-2%
O=C(NCc1ccco1)C1CCCN1C(=O)Nc1ccc(Cl)cc1 (stereo unspecified)	-2%	u	-8%	12µM*	-3%
COc1ccc(-c2[nH]ncc2CN(CC2CCC(=O)N2)C(C)C)cc1F (stereo unspecified)	1%	u	-17%	27µM*	13%
c1ccc(CNc2ccnc(-c3cccnc3)n2)cc1	x	40µM*	x	x	u
